# Measured values reported in PubChem BioAssay (NCI).
# This is part of a sample that, as a whole, favours compounds with a hit. Of some 79,000 tested, about 15% had one in any assay. Unmarked numbers belong to inactive results. Active and inactive are the calls of the source. No stated cut-off is given here; in the data, active means growth inhibition above about 70%; inactive means the rest.
# How the values were obtained:
# [1] = NCI Yeast Anticancer Drug Screen. Data for the rad50 strain (AID 155);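 further: 0% = growth of vehicle-only cultures of the same strain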; conditions: S. cerevisiae rad50 strain growth inhibition, hits give high values
# Summary of the method: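 Growth of the mutant yeast was measured after compound exposure and referenced to vehicle-treated cultures.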
# [2] = NCI Yeast Anticancer Drug Screen. Data for the mec2-1 strain (AID 157); conditions: S. cerevisiae mec2-1 strain, hits give high values
# Summary of the method: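 Vehicle-treated cultures served as reference for growth inhibition of compound-exposed mec2-1 yeast.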
# [3] = NCI Yeast Anticancer Drug Screen. Data for the sgs1 mgt1 strain (AID 161);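 further: 0% = growth of cultures given vehicle only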; conditions: S. cerevisiae sgs1 mgt1 strain, hits give high values
# Summary of the method: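 Read-out: growth inhibition vs vehicle controls. Cells: mutant yeast strain deficient in DNA damage repair.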
# [4] = NCI Yeast Anticancer Drug Screen. Data for the cln2 rad14 strain (AID 165);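 further: 0% = growth equal to vehicle treated cultures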; conditions: S. cerevisiae cln2 rad14 strain, hits give high values
# Summary of the method: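 Each compound was tested on cln2 rad14 yeast. Inhibition of growth was calculated against vehicle-exposed controls.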
# [5] = NCI Yeast Anticancer Drug Screen. Data for the bub3 strain (AID 167); conditions: S. cerevisiae bub3 mutant strain, hits give high values
# Summary of the method: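 Whole-cell yeast assay. The mutant strain was incubated with compounds, and growth inhibition was determined by comparison with vehicle-treated cells.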
# [6] = NCI Yeast Anticancer Drug Screen. Data for the mlh1 rad18 strain (AID 175); conditions: S. cerevisiae mlh1 rad18 strain growth inhibition, hits give high values
# Summary of the method: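 Vehicle-treated cultures served as the reference for growth inhibition in a yeast strain carrying DNA damage repair alterations exposed to each compound.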
# [7] = at 5.0 µM (retest, dose inferred, filed as 0.5)
# [8] = at 50.0 µM (retest, dose inferred, filed as 5.0)
SMILES,"growth inhibition [1, 7] [%]","growth inhibition [1, 8]",growth inhibition ([1]; at 50.0 µM),"growth inhibition [2, 7]","growth inhibition [2, 8]",growth inhibition ([2]; at 50.0 µM),"growth inhibition [3, 7]","growth inhibition [3, 8]",growth inhibition ([3]; at 50.0 µM),"growth inhibition [4, 7] [%]","growth inhibition [4, 8]",growth inhibition ([4]; at 50.0 µM),"growth inhibition [5, 7]","growth inhibition [5, 8]",growth inhibition ([5]; at 50.0 µM),"growth inhibition [6, 7]","growth inhibition [6, 8]",growth inhibition ([6]; at 50.0 µM)
NC(=S)C(=Nc1ccccc1F)Nc1ccccc1F,2,85% (active),8.4%,-8%,31%,-9.55%,-10%,70% (active),61.6%,-6,35%,5.55%,-1%,81% (active),32.9%,20%,87% (active),66.2%
C=C1C(=O)OC(CCCCCCCCCCCCC)C1C(=O)O (stereo not given),69,89% (active),84% (active),93% (active),89% (active),89.5% (active),71% (active),84% (active),76.3% (active),63,85% (active),85% (active),86% (active),90% (active),86.5% (active),86% (active),89% (active),80.8% (active)
C/C(=N\NC(N)=S)c1ccc(Oc2ccccc2)cc1,50,77% (active),98.9% (active),43%,75% (active),98.5% (active),65%,93% (active),99% (active),27,70% (active),98.5% (active),35%,70% (active),98.8% (active),63%,89% (active),97.8% (active)
CS/C(=N\N=C(/C)c1ccccn1)N1CCN(c2ccccn2)CC1,1,22%,98.1% (active),-1%,14%,82.2% (active),-1%,96% (active),98.6% (active),-5,84% (active),64.2%,-7%,94% (active),91.2% (active),-8%,98% (active),87.5% (active)
CCC1(CC)COC(C)(C(=O)O)OC1,-155,-176%,56.9%,-50%,-62%,11.1%,-68%,-69%,-2.95%,-51,-77%,-41.4%,-65%,-71%,6.2%,-127%,-168%,-6.2%
O=C(Cc1nc2ccccc2s1)C(=O)Nc1ccc(Cl)cc1,2,4%,8%,-1%,2%,23.1%,4%,0%,17.5%,2,2%,75% (active),5%,-2%,63.5%,1%,7%,3.3%
Oc1ccc(Cc2ccccc2)cc1Cl,-1,74% (active),47.5%,-2%,72% (active),41.7%,-2%,78% (active),42.8%,-4,47%,95% (active),-6%,54%,97.7% (active),-1%,85% (active),41.6%
CC(C)(C)C(=O)Nc1ccc2c(c1)C(=O)c1ccccc1C2=O,62,96% (active),82% (active),44%,85% (active),79.2% (active),44%,91% (active),80.7% (active),38,75% (active),83.2% (active),46%,71% (active),87.5% (active),62%,96% (active),86.5% (active)
O=c1oc2ccccc2c(O)c1/C=N/C(=S)NCc1ccccc1,-28,-15%,83.8% (active),-11%,-18%,85.8% (active),-19%,-19%,87.3% (active),-19,10%,76.2% (active),-19%,2%,78.3% (active),-36%,-12%,-42.5%
O=C(Nc1nnc(-c2ccccc2)s1)c1cc(=O)c2cc(Cl)ccc2o1,-3,45%,99.3% (active),0%,58%,99.7% (active),-3%,78% (active),99.5% (active),6,62%,98.8% (active),4%,77% (active),99.4% (active),2%,71% (active),98.9% (active)
